Broadly, the Inhibition is how much of the control response was suppressed. The low end stands for a response near the control, the high end for a response far below the control.

The source of these data is ChEMBL document CHEMBL1157539, “Thousands of chemical starting points for antimalarial lead identification” (Nature, 2010).

The first experiment deals with Plasmodium falciparum. Put plainly: GSK_TCMDC: Inhibition of Plasmodium falciparum 3D7 in whole red blood cells, using parasite LDH activity as an index of growth. Test compounds present at 2uM. The experiment is classed as functional.
For `O=C(NC1CCN(Cc2ccccc2)CC1)c1ccc(-c2nc3cc(Cl)c(F)cc3[nH]2)s1`, the Inhibition is 100%.

In turn, `COc1cc2nc(N3CCC(CNC(=O)c4ccc(-c5ccc(C#N)cc5C)cc4)CC3)nc(N)c2cc1OC` returned an Inhibition of 100%.

`CC(C)N1CCN(C(CN2CCN(CCCOc3cccc(-c4ccccc4)c3)CC2)c2ccc(F)cc2)CC1.Cl` (stereo not drawn) returned an Inhibition of 100%.

Molecule `O=C(Nc1ccc(F)c(C(F)(F)F)c1)NC1CCN(CCCCCNC(=O)C2CC2c2ccc(Cl)c(Cl)c2)CC1` (stereo not drawn) yielded an Inhibition of 100%.

`CS(=O)(=O)c1cc2c(Nc3ccc(N4CCOCC4)cc3)c(C(N)=O)cnc2cc1Br.Cl` had an Inhibition of 100%.

With `Cn1c(=O)c2nc(-c3ccc(Cl)cc3)nnc2n(CCCC#N)c1=O`, the Inhibition was found to be 99%.

Regarding `Cl.N=C(N)NN=Cc1cc([N+](=O)[O-])ccc1Sc1ccccc1CO`, the Inhibition was 84%.

Regarding `O=C(Nc1ccc(F)c(F)c1)c1ccc(CN2CCCN(Cc3cccc(F)c3)CC2)cc1.O=C(O)C(F)(F)F`, the Inhibition came out at 83%.

`CN1CCN(S(=O)(=O)c2ccc3nccc(Nc4ccc(Oc5ccccc5)cc4)c3c2)CC1.Cl` gave an Inhibition of 98%.

`COc1ccc2ncc(F)c(CCN3CCC(NCc4cc(Br)c5c(c4)OCCO5)CC3)c2n1.Cl` had an Inhibition of 100%.

In turn, `Cc1ccc(Cc2c(C)nc3nc(N)nc(N)c3c2C)cc1.Cl` registered an Inhibition of 93%.

As to `Cl.N=C(N)c1ccc(OCc2cccc(COc3ccc(C(=N)N)cc3I)c2)c(I)c1`, the Inhibition was determined as 100%.

In turn, `CN(C)CCNCc1cccc(-c2ccc3c(Nc4ccc(Oc5ccccn5)cc4)ccnc3c2)c1` came in with an Inhibition of 99%.

Take `CCN(CCCN1CCCCC1)c1cc(C)nc(Nc2ccc(C)c(Cl)c2)n1.O=C(O)C(F)(F)F`: the Inhibition is 100%.

`COc1ccc(CNC2Cc3ccccc3C2)cc1-c1ccc(S(=O)(=O)NCCN2CCCC2)s1.O=C(O)C(F)(F)F` showed an Inhibition of 100%.

Take `Nc1nccc2ccc(-c3ccnc(NCc4cccnc4)n3)cc12`: the Inhibition came out at 100%.

`COCCOc1cc(C)c(C2CCN(CCCCNC(=O)c3ccc(NC(=O)c4ccc(Cl)cc4)cc3)CC2)cc1C` yielded an Inhibition of 88%.

As to `CN(C)CCN(Cc1ccccc1)c1ccc([N+](=O)[O-])cc1C(F)(F)F.O=C(O)C(F)(F)F`, the Inhibition is recorded as 96%.

For the molecule `O=C(Nc1cccc(OC2CCN(Cc3ccccc3)CC2)c1)Nc1cccc([N+](=O)[O-])c1.O=C(O)C(F)(F)F`, the Inhibition is 100%.

For `COc1ccccc1-n1c(SCC(=O)Nc2ccccc2F)nc2cccnc21`, the Inhibition is 96%.

The molecule `COc1ccc(-c2ccc(NC(=O)c3cccc(Cl)c3)cc2)cc1CN1CCN(C)CC1.O=C(O)C(F)(F)F` returned an Inhibition of 90%.

Molecule `FC(F)(F)Oc1ccc(Nc2cc(-c3ccncc3)nc(-c3cccnc3)n2)cc1` yielded an Inhibition of 94%.

`COc1c(Br)cc(Br)cc1C(C)=O` displayed an Inhibition of 95%.

Molecule `COc1ccc(Nc2nccc(N3CCC(NS(=O)(=O)c4ccc(NC(C)=O)cc4)C3)n2)cc1` (stereo not drawn) displayed an Inhibition of 100%.

With `COc1ccc2[nH]ccc(=NN=Cc3cccc(Cl)c3)c2c1`, the Inhibition was determined as 100%.

For `CN1C(C)(C)CC(NC(=O)c2ccc(-c3cc4cc(Cl)c(Cl)cc4[nH]3)o2)CC1(C)C`, the Inhibition is recorded as 100%.

In turn, `COc1cccc(-c2ccc(O)c(CNCCc3cccc(F)c3)c2)n1` yielded an Inhibition of 96%.

As for `CCc1ccc(-c2nc3cc(NC(=O)c4ccc([N+](=O)[O-])o4)ccc3o2)cc1`, the Inhibition worked out at 97%.

Turning to `O=C(Nc1cccc(-c2cccc(-c3nc4cc(F)ccc4[nH]3)c2)c1)Nc1ccc2c(c1)OCO2`, the Inhibition amounted to 100%.

On to `Cc1ccccc1CNC(=O)Nc1cccc(-c2csc(NC(=N)N)n2)c1`, for which the Inhibition is reported as 99%.

Molecule `CC(C)[C@H](NC(=O)c1ccc(O)c(-c2ccc(Cl)c(Cl)c2)c1)C(=O)NCCN(C)C` yielded an Inhibition of 92%.

As for `O=S(=O)(Nc1cccc(CCN2CCCCC2CCN2CCCC2)c1)c1cccc2ccccc12` (stereo not drawn), the Inhibition worked out at 97%.

In turn, `O=C(Nc1cccc(F)c1)N[C@H]1CCN(CCCCCNC(=O)C2CC2c2ccc(Cl)c(Cl)c2)C1` (stereo partly drawn) displayed an Inhibition of 90%.

Molecule `COc1ccc(NC(=O)CCNc2cc(C)nc(NCCc3ccccc3)n2)cc1.O=C(O)C(F)(F)F` came in with an Inhibition of 85%.

The molecule `CN(C)Cc1ccc(-c2cc3ncnc(Nc4ccc(OCc5cccc(F)c5)c(Cl)c4)c3s2)[nH]1` showed an Inhibition of 99%.

Molecule `CCOc1ccc(-c2nc(NC(=O)CS(=O)(=O)c3ccccc3)sc2C)cc1` gave an Inhibition of 100%.

Consider `Cn1cncc1CCCN(Cc1ccc(-c2ccc(C(F)(F)F)cc2)cc1)C(=O)Cn1c(CCc2cccc(F)c2F)cc(=O)c2cccnc21`, for which the Inhibition is reported as 85%.

On to `N#Cc1ccc(N2CCN(Cc3cccc(-c4ccc(-c5nc6cc(C(F)(F)F)ccc6[nH]5)s4)c3)CC2)nc1.O=C(O)C(F)(F)F`, for which the Inhibition worked out at 96%.

The molecule `Clc1ncnc2scc(-c3ccc(Br)cc3)c12` came in with an Inhibition of 95%.

For another experiment, the system named is Plasmodium falciparum. Put plainly: GSK_TCMDC: Inhibition of Plasmodium falciparum Dd2 in whole red blood cells, using parasite LDH activity as an index of growth. Test compounds present at 2uM. The experiment is classed as functional.
The molecule `O=C(NC1CCN(Cc2ccccc2)CC1)c1ccc(-c2nc3cc(Cl)c(F)cc3[nH]2)s1` came in with an Inhibition of 99%.

On to `COc1cc2nc(N3CCC(CNC(=O)c4ccc(-c5ccc(C#N)cc5C)cc4)CC3)nc(N)c2cc1OC`, for which the Inhibition stood at 99%.

On to `CC(C)N1CCN(C(CN2CCN(CCCOc3cccc(-c4ccccc4)c3)CC2)c2ccc(F)cc2)CC1.Cl` (stereo not drawn), for which the Inhibition turned out to be 99%.

Turning to `O=C(Nc1ccc(F)c(C(F)(F)F)c1)NC1CCN(CCCCCNC(=O)C2CC2c2ccc(Cl)c(Cl)c2)CC1` (stereo not drawn), the Inhibition worked out at 16%.

As for `CS(=O)(=O)c1cc2c(Nc3ccc(N4CCOCC4)cc3)c(C(N)=O)cnc2cc1Br.Cl`, the Inhibition is 89%.

As to `Cn1c(=O)c2nc(-c3ccc(Cl)cc3)nnc2n(CCCC#N)c1=O`, the Inhibition amounted to 98%.

For the molecule `Cl.N=C(N)NN=Cc1cc([N+](=O)[O-])ccc1Sc1ccccc1CO`, the Inhibition is on record as 0%.

For the molecule `O=C(Nc1ccc(F)c(F)c1)c1ccc(CN2CCCN(Cc3cccc(F)c3)CC2)cc1.O=C(O)C(F)(F)F`, the Inhibition is on record as 12%.

Molecule `CN1CCN(S(=O)(=O)c2ccc3nccc(Nc4ccc(Oc5ccccc5)cc4)c3c2)CC1.Cl` registered an Inhibition of 91%.

With `COc1ccc2ncc(F)c(CCN3CCC(NCc4cc(Br)c5c(c4)OCCO5)CC3)c2n1.Cl`, the Inhibition is 94%.

For the molecule `Cc1ccc(Cc2c(C)nc3nc(N)nc(N)c3c2C)cc1.Cl`, the Inhibition came out at 1%.

Molecule `Cl.N=C(N)c1ccc(OCc2cccc(COc3ccc(C(=N)N)cc3I)c2)c(I)c1` showed an Inhibition of 100%.

In turn, `CN(C)CCNCc1cccc(-c2ccc3c(Nc4ccc(Oc5ccccn5)cc4)ccnc3c2)c1` came in with an Inhibition of 100%.

In turn, `CCN(CCCN1CCCCC1)c1cc(C)nc(Nc2ccc(C)c(Cl)c2)n1.O=C(O)C(F)(F)F` came in with an Inhibition of 100%.

Turning to `COc1ccc(CNC2Cc3ccccc3C2)cc1-c1ccc(S(=O)(=O)NCCN2CCCC2)s1.O=C(O)C(F)(F)F`, the Inhibition turned out to be 100%.

As for `Nc1nccc2ccc(-c3ccnc(NCc4cccnc4)n3)cc12`, the Inhibition was 95%.

`COCCOc1cc(C)c(C2CCN(CCCCNC(=O)c3ccc(NC(=O)c4ccc(Cl)cc4)cc3)CC2)cc1C` displayed an Inhibition of 30%.

As for `CN(C)CCN(Cc1ccccc1)c1ccc([N+](=O)[O-])cc1C(F)(F)F.O=C(O)C(F)(F)F`, the Inhibition worked out at 89%.

Take `O=C(Nc1cccc(OC2CCN(Cc3ccccc3)CC2)c1)Nc1cccc([N+](=O)[O-])c1.O=C(O)C(F)(F)F`: the Inhibition is given as 48%.

Molecule `COc1ccccc1-n1c(SCC(=O)Nc2ccccc2F)nc2cccnc21` yielded an Inhibition of 88%.

For `COc1ccc(-c2ccc(NC(=O)c3cccc(Cl)c3)cc2)cc1CN1CCN(C)CC1.O=C(O)C(F)(F)F`, the Inhibition was 33%.

Regarding `FC(F)(F)Oc1ccc(Nc2cc(-c3ccncc3)nc(-c3cccnc3)n2)cc1`, the Inhibition was 52%.

`COc1c(Br)cc(Br)cc1C(C)=O` showed an Inhibition of 0%.

Take `COc1ccc(Nc2nccc(N3CCC(NS(=O)(=O)c4ccc(NC(C)=O)cc4)C3)n2)cc1` (stereo not drawn): the Inhibition is on record as 16%.

`COc1ccc2[nH]ccc(=NN=Cc3cccc(Cl)c3)c2c1` showed an Inhibition of 99%.

`CN1C(C)(C)CC(NC(=O)c2ccc(-c3cc4cc(Cl)c(Cl)cc4[nH]3)o2)CC1(C)C` registered an Inhibition of 43%.

Consider `COc1cccc(-c2ccc(O)c(CNCCc3cccc(F)c3)c2)n1`, for which the Inhibition stood at 67%.

The molecule `CCc1ccc(-c2nc3cc(NC(=O)c4ccc([N+](=O)[O-])o4)ccc3o2)cc1` returned an Inhibition of 80%.

`O=C(Nc1cccc(-c2cccc(-c3nc4cc(F)ccc4[nH]3)c2)c1)Nc1ccc2c(c1)OCO2` came in with an Inhibition of 49%.

`Cc1ccccc1CNC(=O)Nc1cccc(-c2csc(NC(=N)N)n2)c1`: the Inhibition was 14%.

Take `CC(C)[C@H](NC(=O)c1ccc(O)c(-c2ccc(Cl)c(Cl)c2)c1)C(=O)NCCN(C)C`: the Inhibition is 1%.

Take `O=S(=O)(Nc1cccc(CCN2CCCCC2CCN2CCCC2)c1)c1cccc2ccccc12` (stereo not drawn): the Inhibition was found to be 6%.

`O=C(Nc1cccc(F)c1)N[C@H]1CCN(CCCCCNC(=O)C2CC2c2ccc(Cl)c(Cl)c2)C1` (stereo partly drawn): the Inhibition is recorded as 1%.

For the molecule `COc1ccc(NC(=O)CCNc2cc(C)nc(NCCc3ccccc3)n2)cc1.O=C(O)C(F)(F)F`, the Inhibition was determined as 0%.

Molecule `CN(C)Cc1ccc(-c2cc3ncnc(Nc4ccc(OCc5cccc(F)c5)c(Cl)c4)c3s2)[nH]1` came in with an Inhibition of 87%.

For the molecule `CCOc1ccc(-c2nc(NC(=O)CS(=O)(=O)c3ccccc3)sc2C)cc1`, the Inhibition was 59%.

With `Cn1cncc1CCCN(Cc1ccc(-c2ccc(C(F)(F)F)cc2)cc1)C(=O)Cn1c(CCc2cccc(F)c2F)cc(=O)c2cccnc21`, the Inhibition was 59%.

Molecule `N#Cc1ccc(N2CCN(Cc3cccc(-c4ccc(-c5nc6cc(C(F)(F)F)ccc6[nH]5)s4)c3)CC2)nc1.O=C(O)C(F)(F)F` had an Inhibition of 52%.

As for `Clc1ncnc2scc(-c3ccc(Br)cc3)c12`, the Inhibition is 96%.
